# Laboratory results published in PubChem BioAssay (NCATS).
# A number with no mark means an inactive call. Records with an inconclusive call do not appear. Active and inactive are the calls of the source. Unless noted, the call rests on the fitted dose curve; in most records, active means well fitted curve in either direction with a large enough effect (not every such curve was filed as active); inconclusive means small, poorly fitted or top-dose-only effect, or another doubt; inactive means flat fitted curve, though single readings scatter.
# Assays:
# [1] = AP1 Signaling Pathway (AID 357); settings: ME-180 AP-1-bla reporter, EGF-induced, beta-lactamase ratio, 5 h; at 17.2 µM (top of the series) unless noted;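 further: ME-180 reporter cells stimulated with EGF at its EC50 level; on the % scale 0 is the no-effect control and ±100 the full control effect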
# In short: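 Beta-lactamase reporter under AP-1 response element, ME-180 background. Stimulus: EC50 EGF. Compound exposure 5 h, 37 °C. Detection: CCF4, 2.5 h RT, 460/530 nm. Values: AC50 from titration.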
# [2] = target: Cytochrome P450 1A2 (Homo sapiens) (UniProt P05177); assay: p450-cyp1a2 (AID 410; calls by dose curve; further: potency means the concentration at half of the fitted maximal effect;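 on activity change, negative = inhibition: -100% = full effect of reference inhibitor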)
# In short: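 O-Demethylation of luciferin 6' methyl ether by human CYP1A2 is monitored as luciferase luminescence. Substrate sits at Km (100uM); enzyme is 20nM. Values are scaled to 57 uM furafylline as maximal inhibition.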
# [3] = Stat Signaling Pathway (AID 446); settings: ME-180 SIE beta-lactamase reporter, IL-6 stimulated, 5 h; at 17.2 µM (top of the series) unless noted;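 further: ME-180 cervical cancer cells given 40 pM IL-6 alongside compound; SIE-controlled beta-lactamase reporter measured as 460/530 nm FRET emission ratio; on the % scale 0 is the no-effect control and ±100 the full control effect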
# In short: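 Normalization used AC90 stimulation (300 pM IL-6) and AC90 inhibition (125 nM pan-JAK inhibitor at 40 pM IL-6). The underlying signal is SIE-driven beta-lactamase in ME-180 cells after 5 h IL-6 exposure with compound.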
# [4] = target: Glucocorticoid receptor (Homo sapiens) (UniProt P04150); assay: GR-GFP Redistribution (AID 450;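 active means compounds whose dose series gives a full or clear partial fitted curve of increased nuclear translocation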; further: potency means the concentration at half of the fitted maximal effect)
# [5] = target: Glucocorticoid receptor (Homo sapiens) (UniProt P04150); assay: GR-EFC Redistribution (AID 451; calls by dose curve; further: potency means the concentration at half of the fitted maximal effect); settings: CHO-K1 GR-EFC translocation, beta-gal luminescence, 2 h
# In short: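 Translocation of GR-ED fusion to nuclear EA restores b-gal, read by luminescence after 1 h room-temperature detection. Engineered CHO-K1 biosensor cells, 1,000/well, exposed 2 h at 37 C to titrations up to 46 uM final.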
# [6] = target: Mitogen-activated protein kinase 10 (Mus musculus) (UniProt Q61831); assay: JNK3 AlphaScreen Assay (AID 530);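 further: kinase came from lysate of stimulated human HepG2 cells; signal reports phosphorylation of biotinylated GST-cJun 1-79 at Ser73 with 10 µM ATP; on the % scale 0 is the no-effect control and ±100 the full control effect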
# In short: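 qHTS titrations with 15 min compound pre-incubation before adding ATP (10 uM final). Read-out: AlphaScreen of Ser73-phosphorylated biotin-GST-cJun using HepG2 lysate JNK3 activated by IL-1β and TNFα.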
# [7] = target: 3',5'-cyclic-AMP phosphodiesterase 4B (Homo sapiens) (UniProt Q07343); assay: qHTS Assay for Inhibitors of PDE-IV (AID 607; active means well fitted activation curve with a large enough effect in the main read-out, with a control signal flat, not every such curve was filed as active; further: % of control where 0% means no effect)
# In short: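 HEK293 ACTOne cells with CNG channel (1000/well), endogenous PDE4; membrane potential dye, compounds up to 22.9 uM final. Fluorescence Ex 535/Em 590; RO 20-1724 (100 uM final) as reference.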
# [8] = target: Cytochrome P450 2C9 (Homo sapiens) (UniProt P11712); assay: qHTS Assay for Inhibitors and Substrates of Cytochrome P450 2C9 (AID 883; active means well fitted curve in the direction sought with a large enough effect; an effect the other way counts as inactive or inconclusive; further: potency means the concentration at half of the fitted maximal effect; nearly all actives have a fitted effect of over 60% in size)
# In short: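 Luminescent read-out of deoxyluciferin hydroxylation, normalized to 57uM sulphaphenazole (AC100). Reaction: 10nM enzyme, 100uM Luciferin-H (equal to KM), 25mM KPO4, 10 min compound preincubation, then 60 min with NADPH regeneration, both at 37C.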
# [9] = NFAT Signaling Pathway (AID 444); settings: Jurkat NFAT-bla M1, carbachol, beta-lactamase ratio, 5 h; at 17.2 µM (top of the series) unless noted;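 further: carbachol stimulus at about its EC50 of 1 µM final; on the % scale 0 is the no-effect control and ±100 the full control effect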
# In short: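 Read-out: CCF4 FRET ratio (460 nm/530 nm) after 1 h RT dye loading, used for %activity and AC50 from titration series. Cells: Jurkat NFAT-β-lactamase/M1 line, treated with compound plus 1 uM carbachol for 5 h, 37 °C.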
# [10] = target: Guanine nucleotide-binding protein G(i) subunit alpha-1 (Homo sapiens) (UniProt P63096); assay: qHTS Assay for Inhibitors of RGS12 GoLoco Motif Activity (Green Fluorophore) (AID 879; active means well fitted curve in the direction sought with a large enough effect; an effect the other way counts as inactive or inconclusive;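 further: 0% = labeled peptide with Gαi1 and full inhibition = labeled peptide alone without protein; negative values mean loss of peptide binding seen as reduced polarization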)
# In short: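 A drop in FITC polarization marked displacement of the FITC-tagged RGS12 GoLoco peptide (10 nM) from Gαi1 (50 nM). Compounds were incubated 10 min at room temperature in Tris pH 7.5 buffer containing 150 mM NaCl, 0.1 mM GDP and 0.05% NP40; unlabeled peptide titration served as control.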
# [11] = target: Cytochrome P450 3A4 (Homo sapiens) (UniProt P08684); assay: qHTS Assay for Inhibitors and Substrates of Cytochrome P450 3A4 (AID 884; active means well fitted curve in the direction sought with a large enough effect; an effect the other way counts as inactive or inconclusive; further: on the % scale 0 is the no-effect control and ±100 the full control effect; nearly all actives have a fitted effect of over 50% in size)
# In short: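 Luminescent readout of luciferin produced by CYP3A4 (20 nM) dealkylation of Luciferin-PPXE, 25 uM (its KM). NADPH-driven reaction ran 60 min at RT after 10 min compound preincubation; data scaled to 57 uM ketoconazole as 100% inhibition.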
# [12] = qHTS Assay for Identification of Small Molecule Antagonists for NFkB Signaling Pathway (AID 895; active means well fitted inhibition curve with a large enough effect in the signal ratio, with a control signal flat, not every such curve was filed as active; the % refers to the signal ratio; further: on the % scale 0 is the no-effect control and ±100 the full control effect)
# In short: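 Beta-lactamase reporter read-out (460 and 530 nm emission ratio, 405 nm excitation, 2 hrs substrate loading RT) after 5 hr stimulation with 10 pM TNF alpha in compound-treated NFkB-bla ME-180 cells in low-serum medium.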
# [13] = target: Muscarinic acetylcholine receptor M1 (Rattus norvegicus) (UniProt P08482); assay: qHTS Assay for Antagonists of Acetylcholine Muscarinic M1 Receptor: Measurement of IP-One Response (AID 944; active means well fitted curve in the direction sought with a large enough effect; an effect the other way counts as inactive or inconclusive; further: nearly all actives have a fitted effect of over 75% in size; further: potency means the concentration at half of the fitted maximal effect)
# In short: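 Antagonist mode with rat M1 receptor transfected into CHO cells. Compound is added first for 10 min, carbachol at its EC80 follows for 30 min, and lysis reagents then allow TR-FRET detection of accumulated IP1.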
# [14] = target: Pyruvate kinase (Leishmania mexicana) (UniProt Q27686); assay: qHTS Validation Assay for Inhibitors of Leishmania Mexicana Pyruvate Kinase (AID 945; active means well fitted curve in the direction sought with a large enough effect; an effect the other way counts as inactive or inconclusive;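 further: 0% = DMSO only neutral control wells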)
# In short: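 Substrate mix (0.5 mM PEP, 0.1 mM ADP, 7 mM MgCl2, 50 mM KCl, pH 7.2 imidazole) received compound by pin tool, then 0.2 nM LmPYK E451W. After 1 h at room temperature, PKLight was added and luminescence measured.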
# [15] = target: Pyruvate kinase PKM (Homo sapiens) (UniProt P14618); assay: qHTS Assay for Activators of Human Muscle Pyruvate Kinase (AID 954; active means well fitted curve in the direction sought with a large enough effect, not every such curve was filed as active;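 further: 0% = uninhibited enzyme and -100% = no enzyme or full thiadiazolimine inhibition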)
# In short: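 Compound pinned into substrate mix (0.5 mM PEP, 0.1 mM ADP), then 0.1 nM PKM2 added; 1 h, RT. Stop/detection luciferase reagent added, luminescence read. Normalized to no-inhibition and no-enzyme or reference-inhibitor controls.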
# [16] = target: Alpha-galactosidase A (Homo sapiens) (UniProt P06280); assay: Counterscreen for Glucocerebrosidase Inhibitors: qHTS Assay for Human alpha-Galactosidase at pH 4.5 (AID 992; active means well fitted curve in the direction sought with a large enough effect; an effect the other way counts as inactive or inconclusive; further: 0% is about no effect)
# In short: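 Steps: enzyme (2 nM final), then compound across 0.7 nM to 77 uM, then 80 uM fluorogenic galactopyranoside substrate; incubate 20 min at room temperature; quench at pH 10; measure fluorescence at 365/440 nm.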
# [17] = target: alpha-glucosidase (Oryza sativa, rice) (UniProt Q653V4); assay: Counterscreen for Glucocerebrosidase Inhibitors: qHTS Assay for Rice alpha-Glucosidase at pH 5.0 (AID 997; active means well fitted curve in the direction sought with a large enough effect; an effect the other way counts as inactive or inconclusive;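 further: 0% = full activity with enzyme and -100% = basal without enzyme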)
# In short: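 Endpoint fluorogenic assay at pH 5.0: compounds (0.7 nM to 77 uM) titrated against 4 nM rice enzyme and 400 uM 4-MU-alpha-glucoside for 20 min at room temperature; NaOH/glycine stop, read ex 365/em 440 nm, Hill-fitted AC50.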
# [18] = qHTS Assay for Identification of Small Molecule Agonists for Hypoxia Response Element Signaling Pathway (AID 914; active means well fitted activation curve with a large enough effect in the signal ratio, with a control signal flat, not every such curve was filed as active; the % refers to the signal ratio; further: % of control where 0% means no effect); settings: ME-180 (cervical carcinoma) HRE-bla reporter, beta-lactamase ratio, CoCl2, 17 h; activation: active compounds read high
# In short: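 Read-out: CCF4 FRET ratio of 460nm to 530nm emission (excitation 405nm) after 2.5 hours at room temperature, taken from HRE-bla ME-180 cells that had been exposed to compound and EC50 CoCl2 for 17 hours.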
# [19] = target: Cytochrome P450 2C19 (Homo sapiens) (UniProt P33261); assay: qHTS Assay for Inhibitors and Substrates of Cytochrome P450 2C19 (AID 899; active means well fitted curve in the direction sought with a large enough effect; an effect the other way counts as inactive or inconclusive; further: potency means the concentration at half of the fitted maximal effect; nearly all actives have a fitted effect of over 60% in size)
# In short: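 Luminescence readout of luciferin formed from 10uM Luciferin-H EGE (KM level) by 5 nM CYP2C19 in 50mM KPO4. 60 min NADPH-driven reaction at 37C after 10 min compound preincubation; data scaled to 57uM ketoconazole inhibition.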
# [20] = target: Cytochrome P450 3A4 (Homo sapiens) (UniProt P08684); assay: qHTS Assay for Activators of Cytochrome P450 3A4 (AID 885; active means well fitted curve in the direction sought with a large enough effect; an effect the other way counts as inactive or inconclusive; further: nearly all actives have a fitted effect of over 65% in size)
# In short: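 Human CYP3A4 dealkylates Luciferin-PPXE to luciferin, which luciferase detection converts to light. Substrate was at its KM (25uM), buffer 200mM KPO4, reaction 60 min at RT.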
# [21] = qHTS Assay for Identification of Small Molecule Agonists for Thrombopoietin (TPO) Signaling Pathway (AID 917; active means well fitted curve in the direction sought with a large enough effect; an effect the other way counts as inactive or inconclusive; further: on the % scale 0 is the no-effect control and ±100 the full control effect)
# In short: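 Quantitative HTS for pathway activators: compounds were pin-transferred onto IL-3-starved Ba/F3 cells expressing human TPO receptor, TPO was added at its EC50 (26 pM final), and after 24 hrs at 37 C reporter luciferase was measured.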
# [22] = target: Muscarinic acetylcholine receptor M1 (Rattus norvegicus) (UniProt P08482); assay: qHTS Assay for Antagonists of Acetylcholine Muscarinic M1 Receptor: Kinetic Measurement of Intracellular Calcium Response (AID 943; active means well fitted curve in the direction sought with a large enough effect; an effect the other way counts as inactive or inconclusive; further: potency means the concentration at half of the fitted maximal effect; nearly all actives have a fitted effect of over 75% in size)
# In short: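 Antagonism is measured as inhibition of the carbachol-evoked calcium rise in CHO cells transfected with rat M1. Cells are dye-loaded, exposed to compound for 10 min, then stimulated with 100 nM carbachol (EC80).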
# Muscarinic acetylcholine receptor M1 (Rattus norvegicus), sequence (P08482 whole entry, looked up): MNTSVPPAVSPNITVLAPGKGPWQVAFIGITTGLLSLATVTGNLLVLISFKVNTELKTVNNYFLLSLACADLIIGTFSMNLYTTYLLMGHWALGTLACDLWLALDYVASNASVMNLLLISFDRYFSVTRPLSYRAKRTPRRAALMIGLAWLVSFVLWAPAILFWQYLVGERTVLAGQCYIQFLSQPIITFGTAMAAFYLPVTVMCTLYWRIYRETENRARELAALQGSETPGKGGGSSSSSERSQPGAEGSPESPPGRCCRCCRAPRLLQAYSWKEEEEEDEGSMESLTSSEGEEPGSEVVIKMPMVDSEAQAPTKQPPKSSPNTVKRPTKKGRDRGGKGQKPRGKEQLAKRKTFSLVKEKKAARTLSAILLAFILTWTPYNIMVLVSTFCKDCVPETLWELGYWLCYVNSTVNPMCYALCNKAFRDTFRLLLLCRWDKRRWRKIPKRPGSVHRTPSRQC
# 3',5'-cyclic-AMP phosphodiesterase 4B (Homo sapiens), sequence (Q07343 whole entry, looked up): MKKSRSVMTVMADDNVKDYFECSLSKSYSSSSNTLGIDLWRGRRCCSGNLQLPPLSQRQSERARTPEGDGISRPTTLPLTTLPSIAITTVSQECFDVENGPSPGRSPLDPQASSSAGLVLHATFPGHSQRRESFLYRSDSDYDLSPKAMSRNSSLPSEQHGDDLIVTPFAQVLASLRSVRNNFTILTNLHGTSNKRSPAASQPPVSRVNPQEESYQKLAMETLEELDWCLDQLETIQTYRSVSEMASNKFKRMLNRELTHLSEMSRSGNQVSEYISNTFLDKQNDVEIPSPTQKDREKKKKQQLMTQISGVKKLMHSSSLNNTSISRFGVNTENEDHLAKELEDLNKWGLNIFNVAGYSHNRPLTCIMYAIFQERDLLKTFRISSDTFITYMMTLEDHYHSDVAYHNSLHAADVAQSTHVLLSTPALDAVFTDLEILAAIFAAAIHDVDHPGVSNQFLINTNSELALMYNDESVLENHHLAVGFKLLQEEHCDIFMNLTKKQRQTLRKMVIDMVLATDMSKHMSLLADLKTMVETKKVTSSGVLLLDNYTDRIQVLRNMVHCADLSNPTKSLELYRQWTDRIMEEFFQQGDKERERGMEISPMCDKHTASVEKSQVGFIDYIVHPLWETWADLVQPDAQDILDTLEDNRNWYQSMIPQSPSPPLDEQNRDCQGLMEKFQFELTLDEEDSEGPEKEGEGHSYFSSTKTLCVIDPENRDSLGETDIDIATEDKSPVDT
# Glucocorticoid receptor (Homo sapiens), sequence (P04150 whole entry, looked up, the tested form may be a part): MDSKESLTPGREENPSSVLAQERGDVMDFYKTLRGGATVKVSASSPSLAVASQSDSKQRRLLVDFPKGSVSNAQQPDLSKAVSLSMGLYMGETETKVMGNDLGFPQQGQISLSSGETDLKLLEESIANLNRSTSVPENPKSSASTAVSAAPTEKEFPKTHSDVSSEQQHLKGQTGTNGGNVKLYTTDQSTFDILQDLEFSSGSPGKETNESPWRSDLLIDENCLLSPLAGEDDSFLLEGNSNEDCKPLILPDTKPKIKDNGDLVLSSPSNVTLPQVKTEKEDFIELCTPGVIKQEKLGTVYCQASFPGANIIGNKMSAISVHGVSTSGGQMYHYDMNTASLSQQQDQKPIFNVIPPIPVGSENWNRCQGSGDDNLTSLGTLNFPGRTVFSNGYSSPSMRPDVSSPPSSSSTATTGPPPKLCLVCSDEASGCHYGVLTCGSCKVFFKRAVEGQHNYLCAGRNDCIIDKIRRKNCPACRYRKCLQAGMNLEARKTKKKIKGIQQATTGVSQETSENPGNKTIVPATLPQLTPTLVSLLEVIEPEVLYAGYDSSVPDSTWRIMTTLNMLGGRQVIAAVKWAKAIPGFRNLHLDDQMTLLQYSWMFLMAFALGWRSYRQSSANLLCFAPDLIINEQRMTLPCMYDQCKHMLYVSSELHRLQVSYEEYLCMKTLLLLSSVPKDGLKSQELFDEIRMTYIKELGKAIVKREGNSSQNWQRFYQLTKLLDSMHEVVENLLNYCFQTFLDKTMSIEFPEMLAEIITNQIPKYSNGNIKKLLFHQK
# Cytochrome P450 1A2 (Homo sapiens), sequence (P05177 whole entry, looked up): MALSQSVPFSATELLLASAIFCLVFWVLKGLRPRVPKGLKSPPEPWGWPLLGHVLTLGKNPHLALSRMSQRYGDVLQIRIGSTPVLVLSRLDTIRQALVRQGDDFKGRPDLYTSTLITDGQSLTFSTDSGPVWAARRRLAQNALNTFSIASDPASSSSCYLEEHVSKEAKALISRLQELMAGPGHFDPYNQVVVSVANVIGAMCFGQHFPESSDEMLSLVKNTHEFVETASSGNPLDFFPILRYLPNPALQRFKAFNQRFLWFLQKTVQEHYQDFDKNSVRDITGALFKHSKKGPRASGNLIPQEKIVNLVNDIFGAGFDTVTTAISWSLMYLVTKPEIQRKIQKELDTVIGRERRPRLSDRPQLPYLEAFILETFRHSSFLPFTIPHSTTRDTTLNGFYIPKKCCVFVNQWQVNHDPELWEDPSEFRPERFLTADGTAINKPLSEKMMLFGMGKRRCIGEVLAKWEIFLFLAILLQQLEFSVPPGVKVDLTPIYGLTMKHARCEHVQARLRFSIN
# Guanine nucleotide-binding protein G(i) subunit alpha-1 (Homo sapiens), sequence (P63096 whole entry, looked up): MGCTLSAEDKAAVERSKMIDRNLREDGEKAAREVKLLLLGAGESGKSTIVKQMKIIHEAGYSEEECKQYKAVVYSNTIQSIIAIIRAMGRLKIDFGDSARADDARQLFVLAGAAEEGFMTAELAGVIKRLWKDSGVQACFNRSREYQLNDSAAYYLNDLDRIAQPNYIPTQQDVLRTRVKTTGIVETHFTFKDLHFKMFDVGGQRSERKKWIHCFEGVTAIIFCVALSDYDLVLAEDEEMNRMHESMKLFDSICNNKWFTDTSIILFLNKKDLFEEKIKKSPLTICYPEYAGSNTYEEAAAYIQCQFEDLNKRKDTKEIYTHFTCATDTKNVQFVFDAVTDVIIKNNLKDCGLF
# Pyruvate kinase PKM (Homo sapiens), sequence (P14618 whole entry, looked up): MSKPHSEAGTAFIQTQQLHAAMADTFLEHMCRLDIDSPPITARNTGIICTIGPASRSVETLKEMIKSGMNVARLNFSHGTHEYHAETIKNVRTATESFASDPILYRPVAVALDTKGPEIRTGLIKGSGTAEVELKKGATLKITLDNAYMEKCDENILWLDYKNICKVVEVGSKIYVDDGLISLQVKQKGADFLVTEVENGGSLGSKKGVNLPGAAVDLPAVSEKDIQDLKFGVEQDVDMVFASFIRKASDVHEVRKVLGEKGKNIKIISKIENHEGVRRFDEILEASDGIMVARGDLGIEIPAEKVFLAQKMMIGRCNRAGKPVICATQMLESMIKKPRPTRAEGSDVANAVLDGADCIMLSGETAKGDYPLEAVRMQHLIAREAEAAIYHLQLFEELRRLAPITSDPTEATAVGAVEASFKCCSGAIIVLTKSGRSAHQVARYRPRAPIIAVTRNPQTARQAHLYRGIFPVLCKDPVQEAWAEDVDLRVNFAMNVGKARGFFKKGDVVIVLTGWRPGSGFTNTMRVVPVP
# Alpha-galactosidase A (Homo sapiens), sequence (P06280 whole entry, looked up): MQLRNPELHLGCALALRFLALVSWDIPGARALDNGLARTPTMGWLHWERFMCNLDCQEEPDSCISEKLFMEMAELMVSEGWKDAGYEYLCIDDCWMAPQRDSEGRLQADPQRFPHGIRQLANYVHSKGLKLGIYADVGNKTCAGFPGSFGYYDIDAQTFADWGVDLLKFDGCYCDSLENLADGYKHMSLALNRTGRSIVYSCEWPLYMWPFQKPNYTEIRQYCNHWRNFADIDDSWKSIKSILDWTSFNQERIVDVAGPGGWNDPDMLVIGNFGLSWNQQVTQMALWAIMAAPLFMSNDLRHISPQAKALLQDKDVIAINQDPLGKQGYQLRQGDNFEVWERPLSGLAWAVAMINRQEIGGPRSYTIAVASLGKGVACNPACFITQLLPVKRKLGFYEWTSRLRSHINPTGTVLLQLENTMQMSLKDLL
# Pyruvate kinase (Leishmania mexicana), sequence (Q27686 2-499 E452W): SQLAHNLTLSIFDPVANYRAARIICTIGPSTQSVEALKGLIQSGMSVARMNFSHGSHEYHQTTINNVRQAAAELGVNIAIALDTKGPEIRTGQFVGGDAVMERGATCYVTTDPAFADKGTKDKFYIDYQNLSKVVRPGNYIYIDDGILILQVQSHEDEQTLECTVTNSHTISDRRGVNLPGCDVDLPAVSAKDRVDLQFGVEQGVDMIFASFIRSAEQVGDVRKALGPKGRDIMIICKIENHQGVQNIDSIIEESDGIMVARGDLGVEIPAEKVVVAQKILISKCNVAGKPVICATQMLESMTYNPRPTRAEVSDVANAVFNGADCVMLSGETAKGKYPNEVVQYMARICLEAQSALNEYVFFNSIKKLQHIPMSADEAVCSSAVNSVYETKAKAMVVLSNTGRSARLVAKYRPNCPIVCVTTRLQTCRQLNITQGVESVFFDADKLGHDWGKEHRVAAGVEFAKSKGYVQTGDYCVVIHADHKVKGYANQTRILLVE
# Cytochrome P450 3A4 (Homo sapiens), sequence (P08684 whole entry, looked up): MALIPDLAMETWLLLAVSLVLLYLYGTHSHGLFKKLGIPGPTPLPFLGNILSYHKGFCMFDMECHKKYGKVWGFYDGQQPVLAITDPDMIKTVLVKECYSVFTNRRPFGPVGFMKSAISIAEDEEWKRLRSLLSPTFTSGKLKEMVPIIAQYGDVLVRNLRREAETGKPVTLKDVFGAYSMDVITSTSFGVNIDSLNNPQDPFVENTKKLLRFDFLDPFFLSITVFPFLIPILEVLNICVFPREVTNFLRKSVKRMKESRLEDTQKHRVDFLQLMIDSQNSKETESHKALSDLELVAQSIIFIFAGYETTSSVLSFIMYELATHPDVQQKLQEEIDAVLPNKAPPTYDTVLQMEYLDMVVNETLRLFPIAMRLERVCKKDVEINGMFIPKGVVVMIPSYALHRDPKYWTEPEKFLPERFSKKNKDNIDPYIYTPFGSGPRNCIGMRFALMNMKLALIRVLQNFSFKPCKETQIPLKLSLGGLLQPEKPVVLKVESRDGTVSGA
smiles,measurement,setting,value
Cc1cc(Cc2cc(Cc3cc(C)cc(C(C)(C)C)c3O)c(C)cc2C)c(O)c(C(C)(C)C)c1,"activity change, negative = inhibition",[1],-2.73% [at 7.69 µM]
same,"activity change, negative = inhibition",[2],-17.2% [at 2.29 µM]
same,"activity, negative = inhibition",[3],-3.85% [at 7.69 µM]
same,Potency,[4],> 46 µM
same,Potency,[5],> 9.22 µM
same,"activity change, negative = inhibition",[6],-4.33% [at 11.4 µM]
same,Potency,[7],inactive
same,Potency,[8],3.16 µM (active)
CCOc1ccc(N=C(NC#N)SCC(=O)NC2CC2)cc1,"activity change, negative = inhibition",[1],-3.71%
same,"activity change, negative = inhibition",[9],-22.1%
same,"activity, negative = inhibition",[3],-16.7%
C/C=C1\C(=O)C[C@@H]2[C@@H]3CCC4=CC(=O)CC[C@@]4(C)[C@H]3CC[C@@]12C,"activity change, negative = inhibition",[1],13.9% [at 38 µM]
same,Potency,[2],inactive
same,"activity, negative = inhibition",[3],7.49% [at 38 µM]
same,Potency,[7],inactive
same,outcome,[10],inactive
same,Potency,[11],inactive
same,Potency,[12],inactive
same,Potency,[13],inactive
same,Potency,[14],inactive
same,outcome,[15],inactive
same,outcome,[16],inactive
same,outcome,[17],inactive
Clc1ccccc1-c1nnc2sc(-c3ccco3)nn12,"activity change, negative = inhibition",[1],-8.96%
same,"activity change, negative = inhibition",[9],6.46%
same,"activity, negative = inhibition",[3],0.557%
Cn1cccc1/C=N/n1cnnc1,"activity change, negative = inhibition",[1],-2.1%
same,"activity change, negative = inhibition",[9],-1.22%
same,"activity, negative = inhibition",[3],4.51%
CC(=O)O[C@]12CC[N@+]3(C)CCCC[C@@H]3[C-]1Nc1ccccc12,"activity change, negative = inhibition",[1],2.61% [at 7.69 µM]
same,"activity change, negative = inhibition",[2],-11% [at 11.4 µM]
same,"activity, negative = inhibition",[3],1.87% [at 7.69 µM]
same,Potency,[4],> 46 µM
same,Potency,[5],> 9.22 µM
same,"activity change, negative = inhibition",[6],4.94% [at 11.4 µM]
same,Potency,[7],inactive
same,activation,[18],4.44%
N=C1[C@@H](O)[C@]2(I)c3ccccc3N3C(=N)[C@H](O)[C@@H]4c5ccccc5N1[C@@H]4[C@@H]32,"activity change, negative = inhibition",[1],9.35% [at 7.69 µM]
same,Potency,[2],2.51 µM (active)
same,Potency,[4],> 46 µM
same,Potency,[5],> 9.22 µM
same,"activity change, negative = inhibition",[6],-25.9% [at 11.4 µM]
same,Potency,[7],inactive
same,Potency,[19],3.16 µM (active)
Cc1ccc(C#N)c(SCc2cc3c(cc2Cl)OCO3)n1,"activity change, negative = inhibition",[1],12.7%
same,"activity change, negative = inhibition",[9],-1.4%
same,"activity, negative = inhibition",[3],4.71%
CC1CCN(CC[C@@H]2CCCN2S(=O)(=O)c2cccc(O)c2)CC1,"activity change, negative = inhibition",[1],2.33% [at 38 µM]
same,Potency,[2],inactive
same,"activity, negative = inhibition",[3],-6.42% [at 38 µM]
same,Potency,[4],> 46 µM
same,Potency,[5],> 46 µM
same,outcome,[10],inactive
same,Potency,[20],inactive
same,Potency,[21],inactive
same,Potency,[22],14.1 µM (active)
same,Potency,[13],14.1 µM (active)
same,Potency,[14],inactive
same,outcome,[15],inactive
same,outcome,[16],inactive
same,outcome,[17],inactive
